High-throughput results as filed in PubChem.
Compounds with a hit are over-represented: about 1.1% of the library has one in this group of screens.
KCNH2 WT inh – KCNH2 (human, wildtype) channel inhibition; Q12809; U2OS, BacMam KCNH2, thallium flux FluxOr; active compounds read low; activity change, % at 1.84 µM; 340,000 compounds, 0.37% hits; AID 720551;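 active = maximum activity change below -70%; inconclusive = maximum activity change between -70% and -50%; inactive = maximum activity change above -50%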
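U2OS cells transduced with wild-type KCNH2 virus are loaded with FluxOr dye for 45 min, and thallium flux is measured in kinetic reads before and after stimulation buffer. Rate constants are normalized to DMSO controls.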
Menin MLL FP FL – menin-MLL binding inhibition, fluorescein peptide; Fluorescence polarization, fluorescein-MLL peptide displacement from menin; FP activity change, % at 61.4 µM; 290,000 tested, under 10 active; active = well fitted curve in the direction sought with a large enough effect in the polarisation, not every such curve was filed as active; inconclusive = small, poorly fitted or top-dose-only effect, or effect the other way, or a change in a side signal; inactive = no such curve, though single readings can be large or run the other way; the % refers to the polarisation
CXXC DNA block – blocks binding of human MLL CXXC domain to DNA | AID 2662 | MLL-CXXC / FITC-HOXA9 DNA fluorescence polarization | Potency, µM (top dose mostly 115 µM), actives largely listed as inhibitors | 290,000 compounds, 0.037% hits; active = well fitted inhibition curve with a large enough effect in the polarisation, with a control signal flat, not every such curve was filed as active; inconclusive = small, poorly fitted or top-dose-only effect, or effect the other way, or a change in a side signal; inactive = no such curve, though single readings can be large or run the other way; the % refers to the polarisation
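Purified MLL-CXXC (added from a 7 uM solution) was preincubated 5 min at ambient with pinned compounds in 50 mM Tris-HCl pH 7.5, 50 mM NaCl, 1 mM DTT, 0.05% BSA. Fluorescein-labeled HOX-A9 DNA (50 nM solution) followed, 30 min, then polarization read.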
KCNH2 3.1 block – KCNH2 3.1 (human) potassium channel inhibition; 340,000 compounds, 0.95% hits; U2OS KCNH2 3.1, thallium flux FluxOr; active compounds read low; AID 720553; activity change, % (tested at about 1.8 µM);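 active = maximum activity change below -70%; inconclusive = maximum activity change from -70% to -50%; inactive = maximum activity change above -50%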;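 also: thallium influx rate constant from kinetic fluorescence after stimulation buffer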
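Normalized rate constant (relative to positive and negative DMSO controls) derived from a 2 min kinetic fluorescence read after stimulation; U2OS cells expressing the 3.1 isoform via virus at 1.77 x 10^8 /mL.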
Menin MLL FP TR – inhibitors of human menin-MLL interaction, mutant MLL peptide; 270,000 compounds, 0.23% hits; Potency, µM (series often up to 61.6 µM), actives largely listed as inhibitors; Menin + Texas Red MLL mutant peptide, fluorescence polarization; O00255; active = well fitted inhibition curve with a large enough effect in the polarisation, with a control signal flat, not every such curve was filed as active; inconclusive = small, poorly fitted or top-dose-only effect, or effect the other way, or a change in a side signal; inactive = no such curve, though single readings can be large or run the other way; the % refers to the polarisation
Target sequence (O00255 whole entry, looked up): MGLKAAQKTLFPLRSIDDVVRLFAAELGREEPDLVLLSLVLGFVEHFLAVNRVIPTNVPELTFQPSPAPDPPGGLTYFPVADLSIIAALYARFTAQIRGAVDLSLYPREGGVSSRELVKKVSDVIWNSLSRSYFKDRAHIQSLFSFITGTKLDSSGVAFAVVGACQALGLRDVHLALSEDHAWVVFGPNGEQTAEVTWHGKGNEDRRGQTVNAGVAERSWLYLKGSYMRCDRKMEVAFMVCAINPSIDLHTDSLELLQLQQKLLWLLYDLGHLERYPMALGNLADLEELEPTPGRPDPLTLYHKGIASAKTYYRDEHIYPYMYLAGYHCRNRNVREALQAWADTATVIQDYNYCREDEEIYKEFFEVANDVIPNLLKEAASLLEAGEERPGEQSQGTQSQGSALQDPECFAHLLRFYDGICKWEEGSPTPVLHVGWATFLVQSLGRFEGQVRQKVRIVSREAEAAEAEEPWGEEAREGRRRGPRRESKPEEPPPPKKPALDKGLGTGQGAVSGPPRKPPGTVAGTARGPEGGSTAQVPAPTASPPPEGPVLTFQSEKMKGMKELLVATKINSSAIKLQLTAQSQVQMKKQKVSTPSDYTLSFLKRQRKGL
Large screens that a line does not name were inactive.

COc1ccc(OC)c2c1C(=O)c1ccccc1C2=O	Menin MLL FP FL inconclusive, CXXC DNA block inconclusive
O=C(NCCN1CCOCC1)/C(=C/c1ccc(Cl)cc1)NC(=O)c1ccccc1	none (no result: Menin MLL FP FL, Menin MLL FP TR)
S=c1nc(Cc2ccc(Cl)cc2)[nH]c2ccccc12	KCNH2 WT inh -150
CCCCOc1ccc(C(=O)N/C(=C/C=C/c2ccccc2)C(=O)NCCCO)cc1	none
C=CCOc1ccccc1C1C2=C(CC(C)(C)CC2=O)Nc2c1c(=O)n(C)c(=O)n2C (stereo not drawn)	KCNH2 3.1 block -178
Cn1c(=O)c2c(nc3n2CC(O)CN3c2ccc(O)cc2)n(C)c1=O (stereo not drawn)	none
O=C(C1CCN(CCCc2ccccc2)CC1)N(CCc1ccccc1)Cc1ccccc1	KCNH2 WT inh -89, KCNH2 3.1 block -110
CC(Nc1cc(C)cc(C)c1)=[N+](C)CCNS(=O)(=O)c1ccc(Cl)cc1	KCNH2 3.1 block -95
COC(=O)c1c(NC(=O)CCCC(=O)O)sc(C)c1C	KCNH2 3.1 block -83
C#CCCCO/N=C1/C[C@@H](O)[C@@H](O)[C@@H]2[C@@H]3C(=O)N(c4cccc(Oc5ccccc5)c4)C(=O)[C@H]3CC[C@H]12	none (no result: KCNH2 WT inh, CXXC DNA block, KCNH2 3.1 block)
CC(=O)OC[C@@H]1O[C@H](C/C=N\O[C@@H](C)CN2CCCCc3nc(C)c(C)cc32)C=C[C@@H]1OC(C)=O	none (no result: KCNH2 WT inh, CXXC DNA block, KCNH2 3.1 block)
CC(Cc1ccccc1)NC(=O)CN1C(=O)c2ccccc2S1(=O)=O (stereo not drawn)	none (no result: Menin MLL FP FL, Menin MLL FP TR)
Cc1nn(CC(=O)NCCCN2CCC(Cc3ccccc3)CC2)c(=O)c2cc(-c3ccccc3)nn12	KCNH2 WT inh -87, KCNH2 3.1 block -103 (no result: Menin MLL FP FL, Menin MLL FP TR)
COc1ccccc1/C=C/CN1CCCC(CO)(Cc2cccc(Cl)c2)C1 (stereo not drawn)	Menin MLL FP TR inconclusive
N=c1c(C(=O)NCC2CCCO2)cc2c(=O)n3ccccc3nc2n1Cc1ccccc1 (stereo not drawn)	none
COc1cccc(-c2ccc3ncnc(N(C)C)c3c2)c1	none (no result: KCNH2 WT inh, CXXC DNA block, KCNH2 3.1 block)
Cn1nc(C(=O)NCCOc2ccccc2)c2ccccc2c1=O	KCNH2 3.1 block -119
CC(O)c1cccc2cc(C(O)CNC(C)(C)C)oc12 (stereo not drawn)	none (no result: KCNH2 WT inh, CXXC DNA block, KCNH2 3.1 block)
CN(C)CCCNc1ncnc2sc(-c3ccccc3)cc12	KCNH2 3.1 block -89 (no result: Menin MLL FP TR)
O=C(CCc1nc2ccccc2[nH]1)Nc1ccc2c(c1)OCO2	KCNH2 3.1 block -198
CCCC/C=C/[C@H](C)[C@@](C)(COC(=O)c1ccc(Br)cc1)Cc1ccccc1	none (no result: KCNH2 WT inh, CXXC DNA block, KCNH2 3.1 block)
O=c1c2c3c(sc2ncn1/N=C/c1cccnc1)CCCC3	KCNH2 3.1 block -77
CC(=O)c1ccc(OC2C(O)COC2/C=C/c2ccc(Cl)cc2)cc1 (stereo not drawn)	none (no result: KCNH2 WT inh, CXXC DNA block, KCNH2 3.1 block)
COc1ccc(C(=O)Nc2ccccc2C(=O)NC(Cc2ccc(O)cc2)C(=O)NNC(=O)c2ccccc2Cl)cc1 (stereo not drawn)	Menin MLL FP TR 28.2µM
Cc1ccc(C(C)(C)c2ccc(C)cc2)cc1	none (no result: KCNH2 WT inh, KCNH2 3.1 block)
CCN(CC)CC(O)CN(c1ccccc1)S(=O)(=O)c1ccc2ccccc2c1 (stereo not drawn)	KCNH2 WT inh -89, KCNH2 3.1 block -106, Menin MLL FP TR inconclusive
CCOC(=O)c1ccc(NC(=S)NCCc2ccc(F)cc2)cc1	Menin MLL FP TR inconclusive
C(=N\n1cnnc1)/c1cccs1	KCNH2 3.1 block -86 (no result: Menin MLL FP TR)
Cc1[nH]n(-c2ccc([N+](=O)[O-])cc2)c(=O)c1C=NCCN1CCN(C(=O)c2ccc(Br)cc2)CC1	KCNH2 WT inh -108, KCNH2 3.1 block -84, Menin MLL FP TR inconclusive
COC(=O)c1c(NC(=O)Cn2nc(C(F)F)cc2C(F)F)sc(C)c1C	KCNH2 3.1 block -75
N=c1c(C(=O)NC2CCCC2)cc2c(=O)n3ccccc3nc2n1Cc1ccccc1	KCNH2 3.1 block -77.1
C=CCn1c(=O)c(C(C)=O)cn(N(C)c2ncc(C(F)(F)F)cc2Cl)c1=O	KCNH2 3.1 block -114
CCc1ccc(CN2CCC(n3nccc3NC(=O)c3ccc4c(c3)OCO4)CC2)cc1	KCNH2 WT inh inconclusive, KCNH2 3.1 block -106 (no result: Menin MLL FP FL, Menin MLL FP TR)
CCc1ccc(N(CC(=O)NCc2ccco2)C(=O)CCC(=O)Nc2ccccn2)cc1	none
CCC(=O)N(C)/C=C1\Sc2ccccc2C1=O	KCNH2 WT inh -102, Menin MLL FP TR inconclusive
CCOC(=O)c1ccccc1NC(=O)CSc1nnc(Cc2cccn2C)n1-c1ccc(F)cc1	KCNH2 WT inh -87
O=C(c1ccc(Cl)cc1)C1CCCN(Cc2cnn(-c3ccccc3)c2)C1 (stereo not drawn)	KCNH2 WT inh -78.2, KCNH2 3.1 block -87.5
COc1ccc(O)c(CN2CCN(C/C=C/c3ccccc3)CC2)c1	none
COc1ccc(/C=C/C(=O)NCC(=O)N/N=C(\C)Cc2ccccc2)cc1	none (no result: Menin MLL FP TR)
COc1cccc(CC2(CO)CCCN(C/C=C/c3ccccc3OC)C2)c1 (stereo not drawn)	KCNH2 WT inh -71, Menin MLL FP FL inconclusive, KCNH2 3.1 block -86, Menin MLL FP TR inconclusive
COc1ccc(/C=C/C(=O)Nc2ccc(OC)cc2[N+](=O)[O-])cc1	KCNH2 3.1 block -85
O=c1cc(C2CCCCC2)[nH]c(=O)[nH]1	none (no result: Menin MLL FP FL, CXXC DNA block, Menin MLL FP TR)
C#CC1(N2CCCCC2)CCCCC1	none (no result: Menin MLL FP FL, CXXC DNA block, Menin MLL FP TR)
CCN1CCN(C(=O)C2CCN(S(=O)(=O)N3CCC4(CC3)OCCO4)CC2)CC1	none
Cc1[nH]n(-c2ccc([N+](=O)[O-])cc2)c(=O)c1C=NCCN1CCN(C(=O)c2ccc(F)cc2)CC1	Menin MLL FP TR inconclusive
C[C@H](CO)N1C[C@H](C)[C@@H](CN(C)S(=O)(=O)c2cn(C)cn2)Oc2c(NC(=O)Nc3ccc4c(c3)OCO4)cccc2C1=O	KCNH2 3.1 block -123 (no result: Menin MLL FP FL, CXXC DNA block, Menin MLL FP TR)
O=C(Nc1ccccc1NC(=O)c1ccccc1F)c1ccccc1F	KCNH2 WT inh -89
CCc1cccc(C)c1NC(=O)CN1CCN(S(=O)(=O)c2ccc(C(C)(C)C)cc2)CC1	none (no result: Menin MLL FP FL, CXXC DNA block, Menin MLL FP TR)
CC(Cc1ccc(Cl)cc1)N1CCC(n2nccc2NC(=O)C2CCCC2)CC1 (stereo not drawn)	KCNH2 3.1 block -101 (no result: Menin MLL FP FL, Menin MLL FP TR)
C/C=C\C(=O)Nc1cccc(C2=NOC3(C2)C[C@@H](C(N)=O)N(C(=O)CCCCC)C3)c1 (stereo partly drawn)	KCNH2 WT inh -84.6 (no result: Menin MLL FP TR)
C=C(C)C(=O)Nc1cccc(C2=NOC3(C2)C[C@@H](C(N)=O)N(C(=O)c2cc([N+](=O)[O-])cc([N+](=O)[O-])c2C)C3)c1 (stereo partly drawn)	none (no result: Menin MLL FP TR)
COc1ccc(CN2CCN(Cc3ccc(C(F)(F)F)cc3)CC2)c(OC)c1	KCNH2 3.1 block -101, Menin MLL FP TR inconclusive
C(#CC12CC3CC(CC(C3)C1)C2)CN1CCOCC1	KCNH2 WT inh -103
CN(CC(=O)Nc1ccc(Cl)c(C(F)(F)F)c1)C(=O)C1CC(=O)N(C2CCCC2)C1 (stereo not drawn)	none (no result: Menin MLL FP FL, CXXC DNA block, Menin MLL FP TR)
COC(=O)C1=C(C(=O)OC)[C@@H]2Nc3ccccc3[C@@]23C[C@@H](C(=O)OC)N(C(=O)c2ccc(Br)cc2)C3=N1	KCNH2 3.1 block -114
O=C(CC1CC2CCC1C2)N1CCN(S(=O)(=O)c2ccc(F)cc2)CC1 (stereo not drawn)	KCNH2 WT inh -81 (no result: Menin MLL FP FL, CXXC DNA block, Menin MLL FP TR)
Cc1cc(N2CCN(CC(O)C(F)(F)F)CC2)c2ccccc2n1 (stereo not drawn)	none
